Measurements published in ChEMBL document CHEMBL3988442, “University of Dundee, Small-Polar-MMV Screening Library” (2021).

Target: T1, Aspartate--tRNA(Asp/Asn) ligase (Mycobacterium tuberculosis (strain ATCC 25618 / H37Rv)) (UniProt P9WFW3)
T1 sequence (whole entry): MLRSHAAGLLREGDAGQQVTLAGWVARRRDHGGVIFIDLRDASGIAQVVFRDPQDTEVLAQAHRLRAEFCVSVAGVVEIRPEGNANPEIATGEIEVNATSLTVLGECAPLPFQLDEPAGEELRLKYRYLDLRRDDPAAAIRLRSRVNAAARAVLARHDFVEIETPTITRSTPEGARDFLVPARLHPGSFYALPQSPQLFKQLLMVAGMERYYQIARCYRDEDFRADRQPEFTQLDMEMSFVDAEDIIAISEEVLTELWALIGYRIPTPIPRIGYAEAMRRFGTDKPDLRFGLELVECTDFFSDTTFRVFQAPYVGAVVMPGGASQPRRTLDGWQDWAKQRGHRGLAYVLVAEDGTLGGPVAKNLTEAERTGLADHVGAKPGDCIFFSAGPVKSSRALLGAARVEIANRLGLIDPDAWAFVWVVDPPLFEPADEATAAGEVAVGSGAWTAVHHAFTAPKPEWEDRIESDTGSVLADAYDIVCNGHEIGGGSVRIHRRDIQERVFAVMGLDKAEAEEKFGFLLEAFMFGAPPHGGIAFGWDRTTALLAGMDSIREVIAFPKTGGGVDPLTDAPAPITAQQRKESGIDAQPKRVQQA
Experiment: Assay for Asp RNA synthetase-1 from Mycobacterium tuberculosis
Assay type: functional
Parameters: scale not given: in the data most compounds retested in dose-response had high values
Conditions: 30 µM

Q: For `COc1cccc(S(=O)(=O)CCN2CCCCC2)c1`, which Percent Effect is on record?
A: 3.32%

Q: For `CCS(=O)(=O)N1CCC(c2nnc(CN3CCCC3)n2C2CC2)CC1`, which Percent Effect is on record?
A: -0.379%

Q: How did the Percent Effect turn out when `Cc1cccc(CN2C[C@H]3OC(=O)N(CCCN4CCOCC4)[C@H]3C2)n1` was run?
A: -2.42%

Q: For `Cc1ccc(C2COCCN2C(=O)c2ccc(CN(C)C)cc2)o1` (stereo not given), which Percent Effect is on record?
A: -1.28%

Q: `Cc1cc(C)n(CC(=O)N(C)Cc2csc(-c3cccs3)n2)c(=O)n1` was tested. Which Percent Effect did it give?
A: -0.356%

Q: For `N#Cc1cccc(CS(=O)(=O)NCC(O)Cc2ccccc2)c1` (stereo not given), which Percent Effect is on record?
A: -0.908%

Q: `O=C(c1cncc(N2CCC(O)(CO)CC2)n1)N1CCCC1` was tested. Which Percent Effect did it give?
A: -3.27%

Q: For `CCn1cc(CN(C)C(=O)c2cccc(CCC(C)(C)O)c2)cn1`, which Percent Effect is on record?
A: -0.126%

Q: With `CSCC(=O)N1CCCC1c1noc(C2CC2)n1` (stereo not given) as the compound, how does the Percent Effect read?
A: 0.839%

Q: For `O=C1N(Cc2cccc(F)c2F)CCCC1(O)CNC1CCCC1` (stereo not given), which Percent Effect is on record?
A: -0.655%

Q: How did the Percent Effect turn out when `COC(=O)CCN1CCCC1c1ccccc1Cl` (stereo not given) was run?
A: 2.1%

Q: With `Cc1nccn1CCC1CCCCN1Cc1ccc(N(C)C)nc1` (stereo not given) as the compound, how does the Percent Effect read?
A: 2.17%

Q: For `CCCC(NC(=O)c1ccc(OC)cc1F)c1nnn[nH]1` (stereo not given), which Percent Effect is on record?
A: -1.41%

Q: For `COc1cccc(CN(C)C(=O)CN2CCN(c3nccn3C)CC2)c1`, which Percent Effect is on record?
A: 2.95%

Q: `Cc1cc(S(=O)(=O)N2CCCc3ccc(F)cc32)sc1C(=O)O` was tested. Which Percent Effect did it give?
A: 1.87%

Q: For `CCc1nc(NS(=O)(=O)c2ccc(F)cc2C)no1`, which Percent Effect is on record?
A: -2.08%

Q: How did the Percent Effect turn out when `c1cn(Cc2nnc(C3CCN(C4CCOCC4)CC3)n2C2CC2)cn1` was run?
A: -3.53%

Q: `CCN1CC2(CCN(CCOCCO)CC2)CC(c2ccccc2)C1=O` (stereo not given) was tested. Which Percent Effect did it give?
A: -2.77%

Q: With `Cc1ccc(CNC(=O)N(Cc2ccccc2F)C2CC2)cn1` as the compound, how does the Percent Effect read?
A: -0.931%

Q: For `Cc1cc(C)nc(N2Cc3cnn(Cc4ccc(F)cc4)c3C2)n1`, which Percent Effect is on record?
A: -2.29%

Q: `CCN(CC)CC(=O)NCCc1csc(N2CCCC2)n1` was tested. Which Percent Effect did it give?
A: 1.28%

Q: For `CCN(CC)c1ccc(-c2nc(-c3cccc(OC)c3OC)no2)cn1`, which Percent Effect is on record?
A: -4.22%

Q: How did the Percent Effect turn out when `CC(C)N1CCC(NCc2cccnc2N(C)Cc2ccccc2)CC1` was run?
A: -1.94%

Q: For `COc1cccc(CN(C)C(=O)CN2CCN(CCO)CC2)c1`, which Percent Effect is on record?
A: -0.747%

Q: Which Percent Effect does the source give for `CCc1nc(C)c(C(=O)N2C[C@H]3CC[C@@H]2CN(S(=O)(=O)N(C)C)C3)s1` here?
A: -1.85%

Q: Which Percent Effect does the source give for `CC(=O)c1cn(CC(=O)NC(C(=O)O)C(C)C)c2ccccc12` (stereo not given) here?
A: -0.402%

Q: `O=C(NCc1ccncc1)N(Cc1ccccc1F)C1CC1` was tested. Which Percent Effect did it give?
A: -1.67%

Q: Which Percent Effect does the source give for `O=C(c1ccsc1)N1C[C@@H](CN2CCCC2)[C@@H](CO)C1` here?
A: -2.54%

Q: For `c1nc(N2CCCCC2Cn2cncn2)c2ccsc2n1` (stereo not given), which Percent Effect is on record?
A: -0.379%

Q: `CN(Cc1csc(-c2cccs2)n1)C(=O)CCn1ccccc1=O` was tested. Which Percent Effect did it give?
A: -1.85%

Q: With `Cc1oc(C(=O)O)cc1S(=O)(=O)Nc1c(F)cccc1-n1cccn1` as the compound, how does the Percent Effect read?
A: -2.17%

Q: How did the Percent Effect turn out when `O=C(NCCCn1cccn1)N1CCCC1c1ccncc1` (stereo not given) was run?
A: -0.931%

Q: `Cc1cnn(CCNCc2ccc(OCC(N)=O)cc2)c1` was tested. Which Percent Effect did it give?
A: -4.2%

Q: With `COC(=O)CCN1CCCC1c1cccc2c1OCCO2` (stereo not given) as the compound, how does the Percent Effect read?
A: -1.34%

Q: How did the Percent Effect turn out when `O=C(CCNS(=O)(=O)c1ccc2c(c1)CCCC2)NCc1ccoc1` was run?
A: 0.701%

Q: Which Percent Effect does the source give for `CCC(=O)N1CCc2[nH]cnc2C12CCN(C(=O)c1snnc1C)CC2` here?
A: 1.62%

Q: How did the Percent Effect turn out when `CC(C)SCC(=O)N1CCc2c(nc(N(C)C)nc2N(C)C)C1` was run?
A: -3.12%

Q: Which Percent Effect does the source give for `Cc1ncc(C(=O)N2C[C@H]3CC[C@@H]2CN(S(=O)(=O)N(C)C)C3)c(C)n1` here?
A: -0.678%

Q: Which Percent Effect does the source give for `Cc1cnn(Cc2cc(F)ccc2F)c1NC(=O)C1COCCO1` (stereo not given) here?
A: -0.287%

Q: For `Cc1nccn1CCC1CCCCN1C(=O)c1ccc2[nH]nnc2c1` (stereo not given), which Percent Effect is on record?
A: 1.02%
